Results published in PMC4552634, “A New Set of Chemical Starting Points with Plasmodium falciparum Transmission-Blocking Potential for Antimalarial Drug Discovery” (PLoS ONE, 2015).
Like-named read-outs stand apart in the source and are kept apart here. About 3,200 (25%) of roughly 13,000 compounds showed an effect of 50% or more. This is one part of the list.

Test system: P. falciparum stage V gametocytes
Set-up: BacTiter-Glo ATP luminescence viability of purified stage V gametocytes in 384-well plates, per cent inhibition versus DMSO

Compound | % Inhibition (48 h, 5 µM; inhibitor) | % Inhibition (48 h, 5 µM, inhibitor)
CN(C)CCC(=O)c1ccccc1 [TCMDC-125532] | 42.07% | 
Cc1ccc(CC(C)NCC(O)c2cccc(C(F)(F)F)c2)cc1F (stereo not drawn) [TCMDC-131520] | 16.03% | 
COc1ccc(OCCn2cc(C(=O)c3ccco3)c3ccccc32)cc1 [TCMDC-124425] | 55.18% | 
O=C(c1ccco1)c1cn(CCOc2ccccc2)c2ccccc12 [TCMDC-124426] | -19.68% | 
Cc1ccc(CC(C)NCC(O)c2cccc(Cl)c2)cc1F (stereo not drawn) [TCMDC-131522] | 25.69% | 
CC[C@H]1CN2CCc3cc(OC)c(OC)cc3[C@@H]2C[C@@H]1C[C@H]1NCCc2c1cc(OC)c(OC)c2Br [TCMDC-131803] | 73.47% | 
CC[C@H]1CN2CCc3cc(OC)c(OC)cc3[C@@H]2C[C@@H]1C[C@H]1NCCc2c1cc(OC)c(O)c2I [TCMDC-131829] | 88.82% | 
CC[C@H]1CN2CCc3cc(OC)c(OC)cc3[C@@H]2C[C@@H]1C[C@H]1NCCc2c1cc(OC)c(O)c2Cl [TCMDC-131802] | 83.05% | 
COc1ccc(NC(=O)NCC2CCCN(CCCCCNC(=O)/C=C/c3ccc(Cl)c(Cl)c3)C2)c(OC)c1 (stereo not drawn) [TCMDC-139520] | -54.43% | 
Cc1ccc(CC(C)NC[C@H](O)c2cccc(Cl)c2)cc1 (stereo partly drawn) [TCMDC-131434] |  | 17.71%
Cc1ccc(CC(C)NCC(O)c2cccc([N+](=O)[O-])c2)cc1 (stereo not drawn) [TCMDC-131459] | 42.66% | 
CC(O)C1CCCCN1C(=O)c1cccc(-c2ccc(-c3nc4cc(F)ccc4[nH]3)cc2)c1 (stereo not drawn) [TCMDC-132337] | -4.748% | 
CC(Cc1ccc(C(C)(C)C)cc1)NCC(O)c1ccccc1 (stereo not drawn) [TCMDC-131461] | -2.665% | 
COc1cccc(CC(C)NCC(O)c2cccc(Cl)c2)c1 (stereo not drawn) [TCMDC-131508] | -2.665% | 
COc1ccc(CC(C)NCC(O)c2cccc(C(F)(F)F)c2)cc1 (stereo not drawn) [TCMDC-131471] | 20% | 
Cc1c(C(=O)N[C@@H](C)c2ccccc2)c2cc(O)c(Br)cc2n1C1CCCCC1 [TCMDC-135454] | -62.04% | 
COc1c(F)cc(CC(C)NCC(O)c2cccc(Cl)c2)cc1F (stereo not drawn) [TCMDC-131518] | 14.1% | 
N=c1c2c(n(Cc3ccc(Cl)cc3Cl)c3c1CCC3)CCCC2 [TCMDC-125310] | 74.48% | 
COc1ccc(NC(=S)NC(NC(=O)CF)C(Cl)(Cl)Cl)cc1[N+](=O)[O-] (stereo not drawn) [TCMDC-124240] | -10.17% | 
CCC1=C[C@@H]2CN(C1)Cc1c([nH]c3ccccc13)[C@@](C(=O)OC)(c1cc3c(cc1OC)N(C)[C@H]1[C@@](O)(C(=O)OC)[C@H](O)[C@]4(CC)C=CCN5CC[C@]31[C@@H]54)C2 [TCMDC-137769] | 33.28% | 
Cl.c1ccc2c(NCCCCCCCCCNc3c4ccccc4nc4ccccc34)c3ccccc3nc2c1 [TCMDC-124286] | 134.6% | 

Compound | % Inhibition (48 h, 5 µM; inhibitor) | % Inhibition (48 h, 5 µM, inhibitor)
Cl.c1ccc2c(NCCCCCCNc3c4ccccc4nc4ccccc34)c3ccccc3nc2c1 [TCMDC-124285] | 125.5% | 
C#CCN1CCC2=C(C1)c1c(O)cc(C(C)C(C)CCc3ccc(F)cc3)cc1OC2(C)C (stereo not drawn) [TCMDC-125707] | -44.99% | 
Cc1ccc(CC(C)NCC(O)c2cccc(C(F)(F)F)c2)cc1 (stereo not drawn) [TCMDC-131476] |  | 12.88%
COc1cc2c(cc1OC)CN(CCCCNC(=O)c1ccc(NC(=O)c3cc(Cl)cc(Cl)c3)cc1)CC2 [TCMDC-138217] | -10.96% | 
COc1ccc(CC(C)NCC(O)c2cccc(C(F)(F)F)c2)cc1F (stereo not drawn) [TCMDC-131490] | 18.55% | 
C=Cc1cc(OC)c2c(c1)c(=O)oc1c2cc(OC)c2c(O)ccc([C@H]3O[C@H]([C@H](C)O)[C@H](O)[C@H]3O)c21 [TCMDC-141972] | 49.56% | 
CC(=O)Nc1ccc(OCCN(CC(F)(F)F)c2ccc(C#N)cc2C(F)(F)F)cc1 [TCMDC-135848] | 17.4% | 
NC(N)=NC(=O)Nc1cc(Br)c(Cl)c(Br)c1 [TCMDC-137464] | 72.05% | 
CCC1(C)CC(CCNCc2ccccc2O)(c2ccc(F)cc2)CCO1 (stereo not drawn) [TCMDC-124006] | -8.682% | 
COc1ccc(CC(C)NCC(O)c2cccc(Cl)c2F)cc1 (stereo not drawn) [TCMDC-131488] | 21.97% | 
COc1cc(NC(=O)/C=C/c2cc3ccccc3n2C)ccc1OCCN(C(C)C)C(C)C [TCMDC-139900] | 118% | 
Cc1ccc(CC(C)NCC(O)c2cccc(C(F)(F)F)c2)cc1 (stereo not drawn) [TCMDC-131450] |  | 20.44%
Cc1ccc(CC(C)(C)NCC(O)c2cccc(C(F)(F)F)c2)cc1 (stereo not drawn) [TCMDC-131445] | -8.892% | 
CC[C@H]1CN2CC[C@H]1C[C@@H]2[C@@H](O)c1ccnc2ccccc12 [TCMDC-125880] | 69.34% | 
CCCN(CCC)CCOC(=O)C(OCC)(c1ccccc1)c1ccccc1 [TCMDC-131392] | -25.5% | 
COc1ccc2[nH]cc(C3=CCN(Cc4ccccc4)CC3)c2c1 [TCMDC-139048] | -90.48% | 
CC(Cc1ccc(SC(C)(C)C)cc1)NCC(O)c1cccc(Cl)c1 (stereo not drawn) [TCMDC-131492] | -3.8% | 
CC(C)N(C)C(=O)n1cnc(S(=O)(=O)C2CC3CCC2C3)n1 (stereo not drawn) [TCMDC-134379] | 65.83% | 
O=C(NC1CCC(CN2CCC(c3c[nH]c4ccccc34)CC2)CC1)C1(O)c2ccccc2-c2ccccc21 (stereo not drawn) [TCMDC-139901] | 25.48% | 
Cc1nc2ccccn2c1C1(O)C(=O)Nc2c(Cl)cc(Cl)cc21 (stereo not drawn) [TCMDC-124526] | 6.508% | 
COc1ccc(CC(C)NCC(O)c2ccc(Cl)c(Cl)c2)cc1 (stereo not drawn) [TCMDC-131514] | 0.9057% | 
